{
  "source": "PubChem BioAssay (Tox21)",
  "note": "A number with no mark means an inactive call. Calls of active or inactive are those of the source. The call rests on the fitted dose curve. On the % scale 0 is the no-effect control and ±100 the full control effect.",
  "data": [
    {"target": "Gonadotropin-releasing hormone receptor (Homo sapiens) (UniProt P30968)", "sequence (P30968 whole entry, looked up)": "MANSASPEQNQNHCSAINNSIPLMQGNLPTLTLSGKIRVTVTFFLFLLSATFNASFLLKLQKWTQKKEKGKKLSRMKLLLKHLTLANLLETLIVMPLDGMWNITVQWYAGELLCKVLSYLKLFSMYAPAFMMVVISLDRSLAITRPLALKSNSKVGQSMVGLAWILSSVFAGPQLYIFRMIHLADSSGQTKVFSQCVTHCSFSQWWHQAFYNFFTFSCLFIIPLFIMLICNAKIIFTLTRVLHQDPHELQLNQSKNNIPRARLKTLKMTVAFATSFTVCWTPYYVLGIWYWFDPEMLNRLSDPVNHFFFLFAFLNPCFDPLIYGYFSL", "assay": "Human gonadotropin-releasing hormone receptor (GnRHR) small molecule agonists, calcium flux assay in GnRHR-HEK293 cells (AID 1920063); further: nearly all actives have a fitted effect of over 35% in size", "details": "calcium flux fluorescence, agonist mode; series mostly up to 57.6 µM; activity change: at the top concentration", "text": "National Center for Advancing Translational Sciences [NCATS]\nDivision of Preclinical Innovation [DPI]\nU.S. Environmental Protection Agency [EPA]\nNational Institutes of Environmental Health Sciences [NIEHS]\nNational Toxicology Program [NTP]\nU.S. Food and Drug Administration [FDA]\nGonadotropin-releasing hormone receptor (GnRHR) is a G-protein-coupled receptor (GPCR) and acts (through phospholipase C) to increase intracellular inositol trisphosphate and then release intracellular calcium stores. Cell-based GnRHR-Hek293 calcium influx assay is using HEK293 cells that have been genetically engineered to express the human GnRHR, which activity can be measured by calcium signaling. A compound/drug can activate (agonist) GnRHR that can be monitored by levels of intracellular calcium.\nGnRHR-HEK293 cells developed by Codex Corp contain human GnRHR reporter gene, which was stably integrated into HEK 293 cells. The compound activation can be detected by fluorescence intensity via calcium flux assay. This cell line has been used to screen the Tox21 10K compound library to identify GnRHR agonists.\nGnRHR-Hek293 cells were dispensed at 1500cells/4uL/well in 1536-well black wall/clear bottom plates using a multidrop dispenser. After the assay plates were incubated at a 37 C/5% CO2 incubator for 18 hours, 4 uL of Calcium Dye Solution was added to each well. The plates were incubated at 37 C for 1 hour. For agonist mode, 23 nL of compounds dissolved in DMSO, positive controls or DMSO only was transferred to the assay plate by a pin tool station. The fluorescence intensity in the plates was measured using FDSS 7000EX kinetic plate reader with a filter set of Ex/Em=480/540 for 3 min at 1 sec intervals. Each test compound was measured at 15 concentrations and in triplicates.", "values": [
      {"smiles": "COC(=O)c1sccc1S(=O)(=O)NC(=O)Nc1nc(C)nc(OC)n1", "Potency": "inactive"},
      {"smiles": "CNC(=O)N(C)c1nnc(C(C)(C)C)s1", "Potency": "inactive"},
      {"smiles": "CC(C)(Cl)Cl", "Potency": "inactive"},
      {"smiles": "CC(C)C1(C)N=C(c2nc3ccccc3cc2C(=O)O)NC1=O", "note": "(stereo not given)", "Potency": "inactive"},
      {"smiles": "Oc1c(Cl)c(Cl)c(Cl)c(Cl)c1Cl", "activity change": "8.27% [at 26.4 µM, active compounds read high]"},
      {"smiles": "CCNc1nc(NC(C)C)nc(OC)n1", "activity change": "-0.771%"},
      {"smiles": "CC(=O)C(C)(C)C", "activity change": "-1.12%"},
      {"smiles": "Nc1ccc(Cc2ccc(N)cc2)cc1", "Potency": "inactive"},
      {"smiles": "OC[P+](CO)(CO)CO", "Potency": "inactive"},
      {"smiles": "COCC(=O)N(c1c(C)cccc1C)N1CCOC1=O", "activity change": "0.876%"},
      {"smiles": "NC(=S)c1c(Cl)cccc1Cl", "activity change": "0.08%"},
      {"smiles": "CC1C=[C-]C=C1.[C-]#[O+].[C-]#[O+].[C-]#[O+].[Mn]", "Potency": "inactive"},
      {"smiles": "c1ccc(Nc2ccc3ccccc3c2)cc1", "Potency": "inactive"},
      {"smiles": "CCOP(=S)(OCC)SCCSCC", "Potency": "inactive"},
      {"smiles": "N#CCC#N", "activity change": "-0.305%"},
      {"smiles": "CCOC(=O)CC(SP(=O)(OC)OC)C(=O)OCC", "note": "(stereo not given)", "Potency": "inactive"},
      {"smiles": "CC(O)CCO", "note": "(stereo not given)", "Potency": "inactive"},
      {"smiles": "ClCc1ccccc1CCl", "activity change": "-0.305%"},
      {"smiles": "NC(=O)OCCCc1ccccc1", "activity change": "-1.11% [at 26.4 µM, active compounds read high]"},
      {"smiles": "N#Cc1ccccc1N", "activity change": "-0.429%"},
      {"smiles": "Cc1cc(O)ccc1Cl", "Potency": "inactive"},
      {"smiles": "COC(=O)c1ccccc1CS(=O)(=O)NC(=O)Nc1nc(OC)cc(OC)n1", "activity change": "0.261%"},
      {"smiles": "O=NN1CCCCC1", "activity change": "-0.086%"},
      {"smiles": "Cc1ncc(CNC(=O)N(CCCl)N=O)c(N)n1", "activity change": "-1.87% [at 26.4 µM, active compounds read high]"},
      {"smiles": "Cc1cccc(N)c1N", "Potency": "inactive"},
      {"smiles": "CC(C)(C)OOC(C)(C)CCC(C)(C)OOC(C)(C)C", "activity change": "1.53%"},
      {"smiles": "COc1cc(N)c(Cl)cc1C(=O)NC1CN2CCC1CC2", "note": "(stereo not given)", "activity change": "0.593% [at 26.4 µM, active compounds read high]"},
      {"smiles": "COS(=O)(=O)c1ccc(C)cc1", "activity change": "1.44%"},
      {"smiles": "C=C1CC[C@@]2(O)[C@H]3Cc4ccc(O)c5c4[C@@]2(CCN3CC2CC2)[C@H]1O5", "activity change": "-0.39% [at 26.4 µM, active compounds read high]"},
      {"smiles": "NNC(=O)c1ccccc1", "activity change": "2.56%"},
      {"smiles": "O=c1[nH]c2ccccc2n1C1CCN(CCCC(c2ccc(F)cc2)c2ccc(F)cc2)CC1", "Potency": "inactive"},
      {"smiles": "CCCCCCCCCCCCCCCCCC(=O)O", "Potency": "inactive"},
      {"smiles": "O=C(O)COc1cc(Cl)c(Cl)cc1Cl", "Potency": "inactive"},
      {"smiles": "CCCCOC(=O)COC(=O)c1ccccc1C(=O)OCCCC", "Potency": "inactive"},
      {"smiles": "Fc1cc(Br)ccc1CBr", "activity change": "-0.483% [at 26.4 µM, active compounds read high]"},
      {"smiles": "C[N+]1(C)CCCCC1", "activity change": "-0.804%"},
      {"smiles": "CN=C=O", "activity change": "-0.326%"},
      {"smiles": "O=C(NCO)NCO", "activity change": "0.0441%"},
      {"smiles": "CCCC[n+]1cccc(C)c1", "Potency": "inactive"},
      {"smiles": "N#CCc1ccccc1", "activity change": "-0.139%"}
    ]}
  ]
}
